Bioassay records (PubChem)
Shown are actives, neighbours in structure and some others; about 2% of the full set was active somewhere.
LYPLA1 counter: LYPLA1 (human) inhibition in PME1 counter-screen; O75608; recombinant LYPLA1, FP-Rh probe fluorescence polarization; inhibition, % at 5.9 µM; actives 0.16% (n = 320,000);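 active means inhibition above the mean of all tested compounds plus 3 SD, set per campaign, cut at about 14% in these data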;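 further: inhibitors block serine hydrolase probe labeling of LYPLA1 so polarization falls; 0% = enzyme with DMSO and 100% = wells lacking LYPLA1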
Target sequence (O75608 whole entry, looked up): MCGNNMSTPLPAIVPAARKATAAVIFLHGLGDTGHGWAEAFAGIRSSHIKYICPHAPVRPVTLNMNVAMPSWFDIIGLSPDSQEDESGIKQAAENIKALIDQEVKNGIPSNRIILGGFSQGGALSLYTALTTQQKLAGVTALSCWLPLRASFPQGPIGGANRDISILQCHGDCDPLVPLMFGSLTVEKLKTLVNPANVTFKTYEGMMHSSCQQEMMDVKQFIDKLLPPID
PME-1 primary: PME-1 (human) inhibition; actives 0.53% (n = 320,000); recombinant PME-1, FP-Rh probe fluorescence polarization; inhibition, % at 5.9 µM; AID 2130;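 active means inhibition above the campaign mean of all compounds plus 3 SD, cut at about 26% in these data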;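 further: competitive labeling of PME-1 active site by serine hydrolase directed probe; 0% = PME-1 with DMSO and 100% = wells lacking PME-1 enzyme; inhibitors block probe labeling so polarization falls and inhibition rises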
GSTO1 inh: GSTO1 inhibition, counter-screen for RBBP9 inhibitors. P78417. recombinant GSTO1, activity-based probe fluorescence polarization. inhibition, % at 5.96 µM. actives 1.1% (n = 300,000). AID 1974;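 active means inhibition above the campaign mean inhibition plus 3 SD, cut at about 35% in these data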;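 further: 0% = GSTO1-1 with DMSO and 100% = wells lacking GSTO1-1 enzyme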
Target sequence (P78417 whole entry, looked up): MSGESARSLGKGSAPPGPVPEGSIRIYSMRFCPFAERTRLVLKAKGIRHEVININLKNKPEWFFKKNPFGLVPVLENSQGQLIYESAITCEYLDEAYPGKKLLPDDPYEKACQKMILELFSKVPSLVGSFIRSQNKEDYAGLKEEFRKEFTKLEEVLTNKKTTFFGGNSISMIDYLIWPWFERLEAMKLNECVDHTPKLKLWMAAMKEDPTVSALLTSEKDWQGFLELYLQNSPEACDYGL
PREPL inh: inhibitors of human prolyl oligopeptidase-like enzyme PREPL; recombinant PREPL, fluorescence polarization activity-based probe; Q4J6C6; inhibition, % at 5.96 µM; actives 0.68% (n = 320,000);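 further: 0% = enzyme with DMSO and 100% = wells lacking enzyme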
Fam108B counter: counter-screen for RBBP9 inhibitors: inhibitors of mouse Fam108B | recombinant Fam108B, FP-Rh probe fluorescence polarization | inhibition, % at 9.51 µM | actives 0.33% (n = 300,000);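 active means inhibition above the screen mean inhibition plus 3 SD, computed separately per campaign, cut at about 18% in these data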;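 further: inhibitors lower polarization as less probe binds the enzyme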
LYPLA2 counter: counter-screen for PME1 inhibitors: inhibitors of human LYPLA2; actives 0.38% (n = 320,000); O95372; recombinant LYPLA2, FP-Rh probe fluorescence polarization; inhibition, % at 5.9 µM;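 active means inhibition above the screen-wide mean plus 3 SD, limit set per campaign, cut at about 26% in these data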;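 further: 0% = LYPLA2 with DMSO and 100% = wells lacking LYPLA2 enzyme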
PREPL confirm: human PREPL inhibition, confirmation | shares compounds with PREPL inh | recombinant PREPL, fluorescence polarization activity probe | inhibition, % at 5.96 µM | actives 67% (n = 2,000) | AID 2803;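 further: 0% = protein with DMSO and 100% = wells lacking protein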
Numbers without * were called inactive; / = not tested or not shown. Unless noted, no stated cut-off is given here; in the data, active means inhibition above about 43%; inactive means the rest.

SMILES	LYPLA1 counter	PME-1 primary	GSTO1 inh	PREPL inh	Fam108B counter	LYPLA2 counter	PREPL confirm
COc1ccccc1Nc1ccc(N)cc1	5.0	-0.1	35.4*	83.6*	5.6	9.1	42.6
Cc1ccn2c(-c3csc(NCc4ccccc4)n3)c(C)nc2c1	-3.3	12.8	11.4	45.2*	14.1	18.1	44.5*
COc1ccc(NCc2nn(CC(=O)c3ccc(Br)cc3)c3[n+]2CCCCC3)cc1	-2.9	-0.3	5.2	50.7*	1.4	5.3	55.4*
CCN(CC)S(=O)(=O)c1ccc(N2CCCC2)c(NC(=O)c2ccc(N3CCCC3=O)cc2)c1	-4.8	2.4	-0.5	-9.3	-2.1	-0.8	/
O=C(CP(=O)(c1ccccc1)c1ccccc1)Nc1nc2ccccc2s1	-0.8	5.9	2.5	50.0*	-2.1	6.3	41.2
CC1(C)COC(c2ccc(F)c([N+](=O)[O-])c2)=N1	1.1	2.3	15.3	-17.1	14.5	7.6	/
CN1CCN(c2nc3c(c(=O)n(C)c(=O)n3C)n2CCSc2nc3ccccc3s2)CC1	-3.5	7.9	4.3	44.6*	-3.8	0.2	33.6
Cc1c(Cl)cccc1NC(=O)Nc1cc(C(C)(C)C)on1	-3.1	-8.2	-3.2	18.8	-0.1	-4.5	/
CC(=O)Nc1ccc(S(=O)(=O)NCCC(=O)Nc2ccc(C)c(Cl)c2)cc1	-2.7	-2.9	-0.4	7.1	-0.1	-3.0	/
COC(=O)/C=C/c1ccc2c(c1)OCO2	-3.0	1.4	-1.5	8.3	-0.2	-0.2	/
Cc1cc(OCC(=O)Nc2ccc(N3CCN(C)CC3)cc2)ccc1Cl	-0.5	-6.1	-7.3	70.4*	-0.3	9.8	55.8*
O=C(CN1C(=O)NC(c2ccc(F)cc2)C1=O)NC1CCCCC1 (centres undefined)	/	/	/	6.8	/	/	/
CCCCCCCCCCC[N+](C)(C)CC/C=C1/c2ccccc2Sc2ccc(Cl)cc21	0.4	5.9	6.8	45.0*	9.0	8.5	34.6
Cc1ccc(C)c(-n2c3nc(=O)n(C)c(=O)c-3cc3ccccc32)c1	-1.0	-6.1	6.2	8.4	-0.8	7.9	/
COc1ccc(COC(=O)Nc2cc3c(C(F)(F)F)nn(C)c3s2)cc1	-6.9	-0.6	5.0	45.2*	-2.2	-3.7	36.1
CCOC(=O)N1CCN(C(=O)Cc2ccc(Cl)cc2)CC1	-1.6	-0.2	-2.9	9.2	5.0	2.4	/
Nc1nc(N)nc(-c2cc(O)ccc2O)n1	-1.2	3.7	/	3.3	/	5.7	/
Cc1ccc(Nc2nnc(SC/C(O)=C(\C#N)c3nc4ccccc4[nH]3)s2)c(C)c1	-7.9	64.2*	-3.0	48.8*	18.1	-3.7	41.1
O=C(Nc1cc(Cl)ccc1N1CCCC1)C1=COCCO1	-1.9	-2.5	/	44.8*	/	5.8	32.2
CCOc1cc(/C=C2\C(=N)N3N=C(N4CCCCC4)SC3=NC2=O)ccc1OC(=O)c1ccco1	-3.8	0.2	13.0	50.7*	3.5	0.1	59.5*
Cc1ccc(NC(=O)CN2C(=O)NC(C)(C3CC3)C2=O)cc1S(=O)(=O)N1CCCCC1 (centres undefined)	-5.4	-2.5	/	0.7	/	-3.0	/
Nc1c(C(=O)NC2CCCC2)c2nc3ccccc3nc2n1N	0.0	13.1	-2.8	44.0*	1.4	-0.6	29.9
CC(=O)c1ccc(N2CCN(C(=O)CCC(=O)Nc3ccc4nc(N5CCN(C)CC5)cc(C)c4c3)CC2)cc1	1.2	0.4	-4.9	20.9	1.8	14.4	/
Cc1c(CN(C)C)c2c(n1Cc1ccccc1)C(=O)c1ccc(Br)cc1-2	2.3	8.1	0.3	53.6*	3.7	3.7	50.4*
COc1cc(/C=C2\C(=N)N3N=C(S(C)(=O)=O)SC3=NC2=O)ccc1OC(=O)c1ccco1	-1.2	-6.1	3.3	61.1*	0.6	5.2	85.0*
SMILES	LYPLA1 counter	PME-1 primary	GSTO1 inh	PREPL inh	Fam108B counter	LYPLA2 counter	PREPL confirm
O=c1oc2cc(Br)ccc2n1Cc1ccccc1	-3.2	-1.0	-0.8	-13.3	-1.5	-1.2	/
CCOC(=O)/C(C#N)=C\c1ccc(N2CCN(C/C=C/c3ccccc3)CC2)cc1	6.1	-18.0	3.0	51.1*	-13.1	18.9	45.9*
Cc1c(N2C(=O)c3ccc(Br)cc3C2=O)c(=O)n(-c2ccccc2)n1C	0.7	-5.9	-2.2	-4.9	1.9	3.2	/
COc1ccc(N2CCN(c3nc4c(c(=O)n(C)c(=O)n4C)n3Cc3ccccc3)CC2)cc1	3.5	2.3	1.1	50.2*	1.4	3.5	56.5*
O=C1Nc2ccccc2S/C1=C/Nc1cccc(Cl)c1	-3.5	7.3	5.6	44.8*	0.7	2.9	33.2
CC(C)c1ccc(-c2csc3nc[nH]c(=O)c23)cc1	-2.0	2.1	-2.3	-3.1	1.6	3.9	/
COC(=O)c1c(NC(=O)CSc2ccccc2N)sc(C)c1C	1.7	3.9	7.0	17.0	1.6	1.6	/
Cc1ccc(Nc2ccc(C(=O)NC3CCCCC3)cn2)cc1	0.2	-2.8	7.3	6.8	4.6	1.1	/
Cc1noc(C)c1S(=O)(=O)Nc1ccc2c(c1)C(=O)N([C@H](C)CO)C[C@H](C)[C@@H](CN(C)C(=O)Nc1ccc(C(F)(F)F)cc1)O2	/	/	/	54.8*	/	/	50.1*
COc1ccc(/C=C2/SC(=S)N(CC(=O)O)C2=O)cc1OCc1ccc(Cl)cc1	-3.2	5.3	0.1	66.1*	-7.7	0.8	66.5*
CCOc1cc(/C=C2/C(=N)N3C(=NC2=O)SN=C3S(C)(=O)=O)ccc1OC(=O)c1ccco1	2.0	-7.0	7.2	51.8*	-1.4	-0.2	71.3*
Cc1ccc(C(=O)Nc2ccccc2C(=O)Nc2ccccn2)cc1Cl	-13.7	-8.1	0.1	-7.9	-6.7	-19.0	/
CC(C)N(c1ccccc1)c1ccc(NC(=O)COC(=O)CCN2C(=O)c3cccc([N+](=O)[O-])c3C2=O)cc1	-6.2	5.7	2.6	58.9*	9.4	3.5	59.7*
OCC1(CCc2ccccc2)CCN(Cc2cccn2-c2cccnc2)CC1	4.5	-3.5	-1.1	14.7	0.2	6.4	/
CSc1ccc(NC(=O)NCCCN2CCN(c3ccccc3F)CC2)cc1	-0.4	-0.6	2.6	43.3*	0.8	-1.0	41.6
OCC[C@@H]1C[C@H](O)[C@@H](O)[C@]2(OCCc3ccccc32)O1	-1.1	-3.8	0.5	8.4	-1.2	-5.8	/
CN(C)c1ccc(NC(=O)Cn2cc3c(n2)CCCC3)cc1	0.2	0.4	6.5	69.2*	-0.8	-4.0	68.9*
